Screening results from PubChem.
Most compounds without a hit are left out; they make up all but 8% or so of the library.
LASV entry inh: blocks Lassa virus binding or cell entry | Lassa virus pseudotyped entry inhibition, cell-based qHTS | Potency, µM (top dose mostly 49.2 µM), most hits filed as inhibitors | 4.1% of 18,000 active | AID 720533
MARV entry inh: Marburg virus entry inhibition; Marburg virus pseudotype entry/binding inhibition, cell-based; Potency, µM (highest dose often 49.2 µM), most hits filed as inhibitors; 6.5% of 18,000 active; AID 720532
Of the large screens only hits and unclear results are named; the others gave an inactive call; ! = not confirmed by another sample. Calls follow the shape of the full dose curve; tested in HEK293 cells.

CC1(C)CC[C@]2(C(=O)O)CC[C@]3(C)C(=CCC4[C@@]5(C)CC[C@H](O)C(C)(C)[C@@H]5CC[C@]43C)C2C1 (some centres not stated)	LASV entry inh inconclusive
CN(Cc1cc(Br)cc(Br)c1N)C1CCCCC1	LASV entry inh 28µM, MARV entry inh inconclusive
O=C(OCc1cn([C@@H]2CN(C(=O)C3CCCCC3)[C@@H](c3ccccc3)C[C@@H]2O)nn1)c1ccccc1	MARV entry inh inconclusive
COc1cc(O)c(C(=O)C=Cc2ccccc2)c(O)c1	MARV entry inh inconclusive
COC[C@@H](O)[C@H]1OCc2cccc(OC)c2[C@H]1C=Cc1ccccc1	none
CC1(C)CN(CCc2ccccc2)C(=O)[C@@H]1CC(=O)Nc1ccc(Br)cc1	none
CN1C(CC(=O)c2ccccc2)CCCC1CC(O)c1ccccc1 (configuration not stated)	MARV entry inh inconclusive
COc1cc(=O)n2c(c1C(=O)N(C)Cc1nonc1C)CCN(Cc1cc(F)ccc1F)CC2	none
CO[C@H]1C[C@H](O[C@@H]2/C(C)=C/C[C@@H]3C[C@@H](C[C@]4(CC[C@H](C)[C@@H](C5CCCCC5)O4)O3)OC(=O)[C@@H]3C=C(C)/C(=N/O)[C@H]4OC/C(=C\C=C\[C@@H]2C)[C@]43O)O[C@@H](C)[C@@H]1O	none
C=C(C#Cc1ccc(OC)cc1)CCN1C=C(C(=O)OCC)C(c2ccccc2)NC1=O (configuration not stated)	none
O=[S+]1([O-])N[C@@H]2Cc3ccccc3[C@@H]2Oc2cc(Br)ccc21	none
COc1ccc(/C=C\C(=O)Nc2ccccc2C(=O)O)cc1OC	LASV entry inh 20µM, MARV entry inh 40µM
COC(=O)CC=C[C@@H](C)[C@@H](C=NO[C@H](C)CN1CCCc2nc(C)c(C)cc21)N[S+](=O)([O-])c1ccc(C)cc1	MARV entry inh inconclusive
O=c1cc(-c2ccccc2)oc2cc(O[C@@H]3O[C@H](CO)[C@@H](O)[C@H](O)[C@H]3O)c(O)c(O)c12	MARV entry inh 3.5µM
O=C1N=c2ccc(N=Cc3c(O)[nH]c4ccccc34)cc2=N1	none
O=C1[C@@H]2CSCCS(=O)(=O)N2C(=O)N1c1ccccc1	none
FC(F)(F)c1ccc(-c2nc(-c3ccccc3)oc2Nc2ccc3ccccc3c2)cc1	none (no result: LASV entry inh)
COC(=O)c1c(C(=O)OC)c2c3ccccc3cc(-c3ccccc3)n2c1C(=O)OC	none
C=CCN(C)C1=NC(c2ccccc2)C(C(=O)OC)=C(C)N1CCOC (configuration not stated)	none
COC(=O)C1=C[C@@H]([C@@H](C)[C@H](OC)c2ccccc2Br)[C@@H]2OCC[C@H]12	none
CCC[C@H]1CN(Cc2ccccc2)C(=O)[C@H]1CC(=O)NC	none
CCCCCCOc1ccc(C(=N)N(CCCC)CCCC)c2ccccc12	LASV entry inh 13µM, MARV entry inh 13µM
Fc1ccc(C(OCCN2CCN(C/C=C/c3ccccc3)CC2)c2ccc(F)cc2)cc1	LASV entry inh 16µM, MARV entry inh 8.9µM
O=c1oc2ccccc2c2c1[C@H]1O[C@](c3ccsc3)(Cc3c1ccc1ccccc31)O2	none
CN1CCN(C2=Nc3cc(Cl)ccc3Nc3ccccc32)CC1	LASV entry inh 8.9µM!, MARV entry inh 10µM
COc1cccc(CO[C@H]2C=C[C@@H](c3ccccc3)O[C@H]2COC(C)=O)c1	none
CC1CCN(CCCC(=O)c2ccc(F)cc2)CC1	none
COC(=O)N[C@H](CC(C)=O)c1cccs1	none
c1ccc(N2CCN(CCCOc3ccc4c(c3)OCO4)CC2)cc1	none
C=C[C@@H](C[C@@H]1C=C[C@H]2C[C@H](C=C)OP(=O)(O1)O2)O[Si](C)(C)C(C)(C)C	MARV entry inh inconclusive
NC1CCc2cc(O)c(O)cc2C1 (configuration not stated)	MARV entry inh 22µM!
O=c1cc(-c2ccc(O)cc2)oc2cc(O[C@H]3OC(CO)C(O)C(O)C3O)cc(O)c12 (some centres not stated)	none
C=CC(=O)Nc1cc2c(Nc3ccc(F)c(Cl)c3)ncnc2cc1OCCCN1CCOCC1	LASV entry inh inconclusive, MARV entry inh 7.1µM
CCC1CN(CC(=O)N(C)Cc2nc3ccccc3[nH]2)Cc2cc(OC)ccc2O1 (configuration not stated)	none
COC(=O)C1=C(C)NC(C)=C(C(=O)O[C@@H]2CCCN(Cc3ccccc3)C2)[C@@H]1c1cccc([N+](=O)[O-])c1	LASV entry inh inconclusive, MARV entry inh 14µM
CN(C)CCCN1c2ccccc2Sc2ccc(Cl)cc21	LASV entry inh inconclusive, MARV entry inh 16µM
FC(F)(F)c1cccc(Nc2nccc(-c3cnn4nc(-c5ccccc5)ccc34)n2)c1	MARV entry inh 20µM (no result: LASV entry inh)
O=S(=O)(O)c1ccc2c(c1)-c1nc-2nc2[nH]c(nc3nc(nc4[nH]c(n1)c1ccc(S(=O)(=O)O)cc41)-c1ccc(S(=O)(=O)O)cc1-3)c1ccc(S(=O)(=O)O)cc21	LASV entry inh inconclusive, MARV entry inh 1.3µM
COC(=O)CC=C1c2ccccc2[C@@H](O)[C@@H]1C	none
CC(C)CNC(=O)c1cn(C2CCN(Cc3nc4ccccc4s3)CC2)nn1	MARV entry inh 2.8µM
Clc1ccc(Cn2c(CN3CCCC3)nc3ccccc32)cc1	none
CN1CCN(CCCN2c3ccccc3Sc3ccc(C(F)(F)F)cc32)CC1	LASV entry inh 22µM, MARV entry inh 16µM
O=c1cc(-c2ccc(O)cc2)oc2cc(O)c([C@@H]3O[C@H](CO)[C@@H](O)[C@H](O)[C@H]3O)c(O)c12	none
COC(=O)C1=C(C)N(Cc2ccccc2)C(=NCCc2cccs2)NC1c1cccc(C(F)(F)F)c1 (configuration not stated)	MARV entry inh inconclusive
CC(=O)C1=C(C)N(CCC=Cc2ccccc2)C(=O)NC1c1ccccc1 (configuration not stated)	MARV entry inh inconclusive
CN1C=CC(=O)[C@@H](O)[C@@H]1c1ccccc1Br	none
CNc1ccnc(-c2ccccc2CN(C)C)n1	none
CC[C@@]1(O)C[C@H](O[C@H]2C[C@H](N(C)C)[C@H](O[C@H]3C[C@H](O)[C@H](O[C@H]4CCC(=O)[C@H](C)O4)[C@H](C)O3)[C@H](C)O2)c2c(cc3c(c2O)C(=O)c2c(O)cccc2C3=O)[C@H]1C(=O)OC	LASV entry inh 8.9µM, MARV entry inh inconclusive
C=CCOC(=O)N[C@H](c1ccc(-c2ccccc2)cc1)[C@H](C)C=CCC(=O)OC	none (no result: LASV entry inh)
COC(=O)C(C(C)=O)[C@@H](NC(=O)NCc1ccccc1)c1ccccc1 (some centres not stated)	none
CCOC(=O)[C@@H]1CSCCS(=O)(=O)N1C(=O)[C@@H](NC(=O)OC(C)(C)C)[C@@H](C)CC	none
COC1=CC(=O)C(O)=C/C1=C\C=C\c1ccccc1	MARV entry inh 16µM
CCCCCCCc1cc2ccccc2c2c(C(=O)OC)c(C)c(C(=O)OC)n12	none
COC(=O)C1=C[C@]2(c3ccccc3C[C@H](OC)[C@@H]2C)[C@H]2C=C[C@H]1C2	none
C=C[C@@]1(C)CC[C@H](O)[C@H]2C(=O)CCC[C@H]21	none
COc1cccc2c1C(=O)c1c(O)c3c(c(O)c1C2=O)C[C@@](O)(C(=O)CO)C[C@@H]3O[C@H]1C[C@H](N)[C@H](O)[C@H](C)O1	LASV entry inh 20µM!, MARV entry inh 0.28µM!
NC(=NC1C2CC3CC(C2)CC1C3)Nc1ccc(I)cc1 (configuration not stated)	LASV entry inh 8.9µM, MARV entry inh 11µM
CCCCNc1c(C(=O)OCC)c(C)nc2c1cnn2CC	LASV entry inh 25µM!, MARV entry inh 7.9µM!
